# PubChem BioAssay (NCI)
# The panel holds about 79,000 compounds, 15% with a hit somewhere; the sample as a whole holds those more often. Calls of active or inactive are those of the source. Rule as the data show it: active = growth inhibition above about 70%; inactive = the rest. Residues, ends and D or L forms follow the SMILES beside them. *: point of attachment. Fmoc = O=C(OCC1c2ccccc2-c2ccccc21)*; Boc = CC(C)(C)OC(=O)*
# Experiment: NCI Yeast Anticancer Drug Screen. Data for the mlh1 strain (AID 171);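 also: 0% = growth of vehicle-treated control cultures of the same strain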
# Conditions: S. cerevisiae mlh1 strain growth inhibition; at 100.0 µM; active compounds read high
# Summary of the method: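 Measured: yeast growth. Reference: vehicle-treated controls. Organism: strain with a defined alteration affecting DNA damage repair or cell cycle control, treated with compound.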
row,Structure (SMILES),growth inhibition
1,O=[N+]([O-])c1cc[n+]([O-])c(Cl)c1,99% (active)
2,CCCNC(=O)OCc1c(COC(=O)NCCC)c(-c2ccc(Cl)c(Cl)c2)n2c1CCC2,57% (inactive)
3,CC1(C)CC(=O)C(C(=O)Nc2cccs2)=C(O)C1,99% (active)
4,O=C(NO)c1coc2ccccc2c1=O,11% (inactive)
5,COc1ccc(C(C)c2cc3c(cc2OCC(C)=O)OCO3)cc1 (configuration not stated),76% (active)
6,O=S(=O)(c1ccccc1)N1CN2CN(C1)CN(S(=O)(=O)c1ccccc1)C2,-21% (inactive)
7,CC1=NN(C(=O)c2ccccc2O)C(=O)/C1=C/c1ccco1,96% (active)
8,O=C1C=C(Br)C(=O)c2ccccc21,99% (active)
9,C[N+](C)([O-])CCCNc1c2ccccc2nc2cccc([N+](=O)[O-])c12,95% (active)
10,Cc1cccc2c(NCCCN(C)C)c3c([N+](=O)[O-])ccc(C)c3nc12,98% (active)
11,OC1(c2ccccc2)C2CC=CC2C1(c1ccccc1)c1ccccc1 (configuration not stated),45% (inactive)
12,C[n+]1c(-c2ccc(/C=N/NC(=O)c3ccc(C(=O)N/N=C/c4ccc(-c5cn6ccccc6[n+]5C)cc4)cc3)cc2)cn2ccccc21,84% (active)
13,O=[N+]([O-])c1ccc2nc(=S)[nH]n2c1,26% (inactive)
14,O=C(c1ccccc1)[C@H]1Nc2ccc(Cl)cc2[C@H]2OCCC[C@@H]12,91% (active)
15,COc1cc([N+](=O)[O-])c2ncccc2c1Br,-4% (inactive)
16,O=S(=O)(c1cccc(C(F)(F)F)c1)N1c2ccccc2-n2cccc2C1c1cccnc1 (configuration not stated),88% (active)
17,CC(C)(C)OC(=O)NCCCCC(NC(=O)C(Cc1c[nH]c2ccccc12)NC(=O)OCC1c2ccccc2-c2ccccc21)C(=O)O (configuration not stated) (Fmoc-Trp-Lys(Boc)-OH; configuration not given here),70% (active)

# Experiment: NCI Yeast Anticancer Drug Screen. Data for the sgs1 strain (AID 173);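 also: 0% = growth of vehicle-only control cultures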
# Conditions: S. cerevisiae sgs1 mutant, at 1.2 µM, active compounds read high
# Summary of the method: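 Each compound was added to cultures of the altered yeast strain. Growth was recorded, and inhibition was derived by comparison with vehicle controls.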
row,Structure (SMILES),growth inhibition
1,CC(C)C(=O)CC(Sc1ccc(N)cc1)c1ccccc1 (configuration not stated),0% (inactive)
2,CC(C)OP(=O)(OC(C)C)/C(Cl)=N/Nc1ccc([N+](=O)[O-])cc1,28% (inactive)
3,O=[N+]([O-])c1cc(Cl)ccc1S(=O)(=O)c1ccc(Cl)cc1[N+](=O)[O-],-3% (inactive)
4,CCCCCCNCCCNc1c2cc(OC)ccc2nc2cccc([N+](=O)[O-])c12,21% (inactive)
5,N#CCC(=O)N/N=C(\c1ccccc1)C(c1ccccc1)C1(O)C(=O)Nc2c(Cl)ccc(Cl)c21 (configuration not stated),-1% (inactive)
6,CN(C)CCNCCCNc1c2ccccc2nc2cccc([N+](=O)[O-])c12,31% (inactive)
7,CCC[CH2][Ge]([CH2]CCC)([CH2]CCC)[O]C(=O)C(O)c1ccccc1 (configuration not stated),-1% (inactive)
8,COc1ccc(-c2cc(-c3cc(C)cc(Cl)c3O)nc3[nH]c(=S)[nH]c(=S)c23)cc1,1% (inactive)
9,O=[N+]([O-])c1ccc(/C=C\c2ccc3c(c2)OCO3)c([N+](=O)[O-])c1,-2% (inactive)
10,O=C1c2ccccc2N2OC3(N4CCCC4)CCCCC3C12c1ccccc1 (configuration not stated),-1% (inactive)
11,CC(C)OC(=O)NNc1cc(Cl)ccc1Cl,0% (inactive)
12,Cc1oc2ccccc2c(=O)c1Cn1nnc2ccccc21,0% (inactive)
13,CC1(C)OC(=O)C(=Cc2ccc([N+](=O)[O-])s2)C(=O)O1,-31% (inactive)
14,CCN(CC)CCCNc1ccc([N+](=O)[O-])c2nc3ccc(OC)cc3c(NCCCN(CC)CC)c12,2% (inactive)
15,COc1cccc(/C=C2\S/C(=N/Nc3nc(-c4ccc([N+](=O)[O-])cc4)cs3)NC2=O)c1O,5% (inactive)
16,OC(Cc1cccc2ccccc12)CN1CCC(c2ccccc2)CC1 (configuration not stated),60% (inactive)
17,C1=CCN([B-](c2ccccc2)[C+]2CCCCC2)C=C1,-2% (inactive)
18,O=[N+]([O-])c1cc[n+]([O-])c(Cl)c1,8% (inactive)
19,CCCNC(=O)OCc1c(COC(=O)NCCC)c(-c2ccc(Cl)c(Cl)c2)n2c1CCC2,0% (inactive)
20,CC1(C)CC(=O)C(C(=O)Nc2cccs2)=C(O)C1,8% (inactive)
21,O=C(NO)c1coc2ccccc2c1=O,-1% (inactive)
22,COc1ccc(C(C)c2cc3c(cc2OCC(C)=O)OCO3)cc1 (configuration not stated),-3% (inactive)
23,CCS(=O)(=O)Nc1ccc(Nc2c3ccccc3nc3ccccc23)c(OC)c1,-14% (inactive)
24,O=S(=O)(c1ccccc1)N1CN2CN(C1)CN(S(=O)(=O)c1ccccc1)C2,-21% (inactive)
25,CC1=NN(C(=O)c2ccccc2O)C(=O)/C1=C/c1ccco1,7% (inactive)
